Assay results from ChEMBL document CHEMBL1201862, “PubChem BioAssay data set” (2004).
Measured potencies and affinities stand elsewhere.

Experiment: M. tuberculosis growth inhibition, dose response, 7H9 media, purified and synthesized compounds, set 4 (AID 504857); call rule not given here
Type: functional

**Q.** With `Nc1c(C(=O)NC2CCCCC2)nsc1C(=O)OCC(=O)NC1CCCCC1` as the compound, how does the IC90 read?
**A.** > 71.1 µM (active)
